ELG1 genotox = inducers of genotoxicity in HEK293T ELG1-luciferase cells; HEK293T ELG1-luciferase reporter, luminescence, 16 h; Potency, µM (doses to about 46 µM), for inactives: at the highest dose activity change, positive = activation, hits mostly activators; 330,000 compounds, 1.3% hits; AID 504466; further: % of control where 0% means no effect; nearly all actives have a fitted effect of over 60% in size
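Luminescence read-out: rising ELG1-luciferase signal, reflecting elevated ELG1 protein under genetic stress, flags genotoxic compounds. Cells were treated for 16 hr at 37 °C before ONE-Glo detection.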
ELG1 repair inh = inhibitors of ELG1-dependent DNA repair in HEK293T cells; HEK293T ELG1-luciferase reporter, luminescence, 16 h; DNA damage induced by 5-fluorouridine; Potency, µM (doses to about 46.1 µM), for the others: at the highest dose activity change, negative = inhibition, usual class: inhibitors; 330,000 compounds, 2.3% hits; further: on the % scale 0 is the no-effect control and ±100 the full control effect; nearly all actives have a fitted effect of over 55% in size
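Reporter activity after DNA damage by 5-fluorouridine is monitored. Compound-treated cells incubate 16 hr at 37 °C, then ONE-Glo is added for 30 min before luminescence reading.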
FLuc counter = firefly luciferase modulation, counter-screen for miR-21 project; 360,000 compounds, 6.9% hits; Potency, µM (doses to about 57.5 µM), for inactives: top-dose activity change, negative = inhibition, hits mostly inhibitors; purified FLuc, Km substrates, luminescence inhibition; P08659;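 further: plate controls were vehicle for no effect and reference inhibitor for full effect; nearly all actives have a fitted effect of over 55% in size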
Target sequence (P08659 whole entry, looked up): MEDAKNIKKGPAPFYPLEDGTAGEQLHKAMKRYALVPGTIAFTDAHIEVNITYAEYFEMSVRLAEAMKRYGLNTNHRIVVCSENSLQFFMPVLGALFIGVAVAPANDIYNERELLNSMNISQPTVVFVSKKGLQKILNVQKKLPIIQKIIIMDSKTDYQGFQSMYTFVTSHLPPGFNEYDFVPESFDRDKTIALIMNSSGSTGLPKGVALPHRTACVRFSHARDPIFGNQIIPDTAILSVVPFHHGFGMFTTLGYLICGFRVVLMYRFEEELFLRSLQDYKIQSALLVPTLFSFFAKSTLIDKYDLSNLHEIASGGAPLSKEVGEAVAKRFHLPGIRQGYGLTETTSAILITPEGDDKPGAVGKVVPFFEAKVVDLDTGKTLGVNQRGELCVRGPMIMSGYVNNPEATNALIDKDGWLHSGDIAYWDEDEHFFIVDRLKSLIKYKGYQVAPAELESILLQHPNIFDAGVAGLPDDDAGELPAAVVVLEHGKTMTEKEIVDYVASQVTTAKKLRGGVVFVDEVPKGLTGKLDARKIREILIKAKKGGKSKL
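Purified P. pyralis luciferase, 10 nM final, with Km-level 10 uM D-luciferin and 10 uM ATP in 50 mM Tris acetate pH 7.5, 10 mM Mg acetate, 0.01% Tween-20, 0.05% BSA; 6-point qHTS titration about 60 µM downward; luminescence read.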
SMN2 splice enh = SMN2 splice variant enhancement; HEK293 SMN2-luciferase splicing reporter, luminescence, 30-36 h; Potency, µM (top dose mostly 46.1 µM), without a hit: at the highest dose activity change, positive = activation, usual class: activators; 210,000 compounds, 2.8% hits; AID 1458; further: % of control where 0% means no effect; nearly all actives have a fitted effect of over 55% in size
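qHTS luciferase splicing reporter: luminescence rises when SMN2 exon 7 is included in transfected HEK293 cells. Compound exposure lasted 30-36 h at 37C, with 4.5 mM final sodium butyrate as control, followed by a ONE-Glo read.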
Rab9 prom act = activates the Rab9 promoter; Huh7 Rab9 promoter-luciferase reporter, luminescence, 24 h; Potency, µM (doses to about 9.22 µM), without a hit: at the highest dose activation, negative = inhibition, actives largely listed as activators; 320,000 compounds, 2.8% hits; AID 485297; further: % of control where 0% means no effect; nearly all actives have a fitted effect of over 60% in size
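Huh7 reporter line, Rab9 promoter upstream of luciferase. Compound exposure 24 h at 37 °C in reduced-serum medium with 10% FBS. Read-out: luminescence.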
NPC1 promoter act = NPC1 promoter activation | Huh7 NPC1 promoter luciferase reporter, 24 h | Potency, µM (titrated, usually from 9.22 µM), without a hit: at the top dose activation, usual class: activators | 320,000 compounds, 2.4% hits | AID 485313; further: % of control where 0% means no effect; nearly all actives have a fitted effect of over 60% in size
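Stably transfected Huh7 (NPC1 promoter→luciferase), 1500 cells/well in Opti-MEM + 10% FBS, 2 h settle, then compound 24 h at 37 °C. Luminescence after 10 min with Amplite reagent.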
Starred values were filed as active, the others as inactive; ? = inconclusive; . = no result shown; [ ] = remark or other dose. Only some compounds are listed: those with a hit (about 9.4% of all), similar ones and a draw of the others. The call rests on the fitted dose curve; in most records, active means well fitted curve in the direction sought with a large enough effect; inconclusive means small, poorly fitted or top-dose-only effect, or another doubt; inactive means no such curve, though single readings can be large; an effect the other way counts as inactive or inconclusive. Potency means the concentration at half of the fitted maximal effect.

SMILES	ELG1 genotox	ELG1 repair inh	FLuc counter	SMN2 splice enh	Rab9 prom act	NPC1 promoter act
COc1ccccc1NC1=C(N2CCCCC2)C(=O)c2ccccc2C1=O	-18.0%	1.84µM*	-19.0%	-104.7%	-45.3%	-39.4%
N#C[C@@H](N=Nc1ccccc1C(=O)O)C(N)=O	.	.	.	-8.7%[9.22 µM]	.	.
Cc1cc(CN2CCCC(C(=O)Nc3ccc(-c4nc5ccccc5[nH]4)cc3)C2)n[nH]1 (centres undefined)	19.0%	?	15.1µM*	.	?	?
CN(C)CCCNc1c2c(nc3cc(-c4cccc(F)c4)nn13)CCC2	3.6%	25.5%	0.6%	.	-1.7%	-4.3%
O=c1c2c3nc4ccccc4nc3n(/N=C/c3ccncc3)c2ncn1-c1ccccc1	-3.1%	-5.8%	-2.4%	.	-3.3%	-4.2%
CCCCC1CCC(C(=O)Nc2ccccc2N2CCOCC2)CC1 (centres undefined)	-4.3%	-6.0%	.	.	-2.0%	1.3%
COc1cc(/C=C2/C(=O)NN(c3cccc(C)c3)C2=O)cc([N+](=O)[O-])c1O	0.8%	-4.4%	21.3µM*	6.4%	-3.6%	-1.1%
CS(=O)(=O)N(CC(=O)Nc1ccc2c(c1)OCO2)c1ccccc1	8.5%	9.8%	2.8%	-7.0%	0.3%	0.8%
CSc1nc(C)c(CCOC(=O)c2cccc(C)c2)c(=O)[nH]1	-1.4%	12.3%	-9.2%	-10.1%	7.9%	-1.8%
Cc1cc(N2CCN(C)CC2)nc2ccc(NC(=O)Nc3ccccc3Cl)cc12	.	.	1.69µM*	.	.	.
COc1cc(C)c(C(=O)Oc2cc(C)c(C(=O)O)c(O)c2)c(O)c1	5.5%	11.0%	19µM*	.	6.7%	-2.0%
CCOC(=O)/C(C#N)=C/c1ccc(SC)cc1	4.1%	0.0%	13.5µM*	-24.1%	-2.8%	8.8%
COc1ccc(-n2nc(C(=O)NCC(=O)N3CCOCC3)c3ccccc3c2=O)cc1OC	-5.1%	-0.9%	23.9µM*	.	-1.1%	-5.5%
COc1ccc(-c2nn(CC(=O)NCc3ccccc3)c3c2cnc2ccc(F)cc23)cc1	.	.	-0.1%	.	.	.
Cc1ccc2nc(/C(C#N)=C/c3ccc(O)c(O)c3)[nH]c2c1	?	?	19µM*	.	?	-1.1%
Oc1ccc(CNCc2ccccc2)c2cccnc12	.	.	.	-32.2%[9.22 µM]	.	.
[O-]/[N+](=C\C=C\c1ccccc1)c1ccccc1	?	?	4.78µM*	.	1.78µM*	2.51µM*
CC(C)Cc1csc(NC(=O)c2ccc(Br)cc2)c1C(=O)O	-8.2%	7.6%	26.9µM*	.	12.9%	2.1%
C/C(=N\NC(=O)CSCc1ccccc1Cl)c1cccc(NC(=O)c2ccccc2)c1	-6.9%	?	4.6%	-65.3%	-8.6%	-3.4%
CCc1c(C)sc2c1CCN(Cc1cccc(OC)c1)C2c1ccccc1 (centres undefined)	.	.	0.5%	.	.	.
CC(C)(C)c1ccc(-c2cnco2)cc1	2.9%	4.3%	16.9µM*	.	1.4%	2.0%
CC(C)c1c(C(=O)N/N=C/c2ccoc2)nnn1-c1nonc1N	3.2%	6.8%	?	.	0.3%	-0.4%
CCOc1ccc(C(=O)N/N=C/c2cccc3cccnc23)cc1	3.5%	?	6.75µM*	-4.2%	-20.1%	-27.3%
COc1ccccc1CNC(=O)c1cc(Sc2cccc(Cl)c2)nc2ccccc12	.	.	-1.4%	.	.	.
Cc1sc(=NC(=O)c2ccco2)n(C)c1-c1ccccc1	?	?	0.953µM*	2.24µM*	1.26µM*	0.891µM*
SMILES	ELG1 genotox	ELG1 repair inh	FLuc counter	SMN2 splice enh	Rab9 prom act	NPC1 promoter act
CCN(CC)c1ccc(/C=N/Nc2ccc(C)cc2)c(O)c1	9.3%	?	?	6.1%	18.7%	13.6%
c1ccc(-c2nc3c4ccccc4ccn3c2CN2CCCCC2)cc1	-3.5%	12.3%	5.36µM*	.	12.5%	-1.2%
COc1cc(/C=N/NC(=O)c2ccccn2)cc2c1OCO2	?	?	23.9µM*	11.2µM*	?	?
CCCCn1c(=O)n(-c2cc(OC)ccc2OC)c(=O)c2c3c(sc21)CN(C(C)=O)CC3	.	.	0.5%	28.2%	.	.
CCOC(=O)Cc1csc(NC(=O)Cc2ccccc2)n1	1.3%	2.0%	-1.4%	.	1.4%	-3.1%
Cc1ccccc1S(=O)(=O)Cc1ccc(C(=O)N2CCN(c3cccc(C)c3C)CC2)o1	-56.6%	7.31µM*	-0.3%	-72.2%	-46.0%	-35.6%
Cc1ccc(C)c(N2CCN(C(=O)CN(C)S(=O)(=O)c3ccc4c(c3)CCC(=O)N4)CC2)c1	-11.7%	23.1µM*	0.5%	-29.7%	-6.8%	-2.4%
COc1ccc(-c2nc3ccccc3s2)cc1NC(=O)c1ccccc1OC	.	.	10.7µM*	?	.	.
Cc1ccc(-c2nc3c4ccccc4n(CC(=O)N4CCN(c5ccccc5F)CC4)c(=O)n3n2)cc1	.	.	-1.1%	.	.	.
CCn1cc(C(=O)Nc2ccccc2C(=O)OC)c(=O)c2ccc(C)nc21	?	?	3.38µM*	11.2µM*	1.12µM*	0.562µM*
CC(NC(=O)c1ccc(C(C)(C)C)cc1)C(=O)O (centres undefined)	1.1%	?	?	?	-0.1%	-2.6%
COc1ccc(O)c(/C=N/NC(=O)c2ccc(N3CCCC3=O)cc2)c1	-3.4%	8.1%	-12.3%	.	-15.8%	-34.2%
COc1ccccc1NS(=O)(=O)c1cc(NC(=O)CCc2nc3ccccc3c(=O)[nH]2)ccc1C	-11.2%	13µM*	2.6%	.	-3.8%	0.7%
COc1ccc(CNc2nc3ccccc3n2C)c(O)c1	?	?	8.49µM*	.	3.16µM*	2.51µM*
C[C@H](NC(=O)c1nc[nH]c1C(=O)NCc1ccc(CNC(=O)OC(C)(C)C)cc1)c1ccccc1	-8.2%	18.3µM*	3.3%	.	0.1%	1.7%
O=C1CSc2ccc(S(=O)(=O)CCC(=O)NC3CCCCC3)cc2N1	-0.7%	4.7%	1.9%	.	-5.8%	-5.9%
Cc1cccc(NC(=O)c2ccc(-c3ccccc3)s2)c1	.	.	2.39µM*	?	.	.
O=C(CN1CCN(c2ccc(O)cc2)CC1)Nc1cc(S(=O)(=O)N2CCCC2)ccc1Cl	-5.8%	23.1µM*	-10.0%	-43.8%	-3.5%	4.7%
Cc1ccc(NC(=S)NCC(C)C)cc1	14.3%	?	19µM*	?	14.3%	10.8%
COCCCNC(=O)c1ccc(Cn2c(=O)c3ccccc3n(CC(N)=O)c2=O)cc1	.	.	-2.9%	-4.1%	.	.
O=C(NCc1ccccc1)c1ccc2c(=O)n3c(nc2c1)CCCCC3	3.0%	-11.5%	-1.2%	.	6.4%	-1.2%
N#Cc1c(NC(=O)c2cccnc2)sc2c1CCC2	?	?	9.53µM*	3.3%	-5.2%	-15.9%
Cc1cccc(-c2nsc(SCC(=O)N3CCCC3)n2)c1	?	?	6.01µM*	14.1µM*	1.41µM*	1.58µM*
CCOc1ccc(C(=O)Nc2ccc(C(=O)OCc3cc(=O)n4c(C)csc4n3)cc2)cc1	.	.	-10.1%	.	.	.
